From PubChem BioAssay
A selection: hits, their analogues and other compounds. The true share with any hit is near 12%.
Sfp inh: Sfp phosphopantetheinyl transferase inhibition | AID 1490 | Potency, µM, hits mostly inhibitors | 310,000 tested, 3.5% active | Biochemical Sfp PPTase activity, qHTS;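 also: the enzyme is Sfp with the accession as filed and its product quenches rhodamine fluorescence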
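With Hepes-Na pH 7.6 buffer containing 10 mM MgCl2, Sfp (15 nM) modified BHQ-2-YbbR (12.5 uM) using rhodamine-CoA (5 uM). Two reads 30 minutes apart at 525/598 nm yielded each well's rate.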
JMJD2A Tudor inh: inhibitors of human JMJD2A Tudor domain | O75164 | AlphaScreen JMJD2A-Tudor / H3K4me3 peptide binding | Potency, µM (highest dose often 114 µM), most hits filed as inhibitors | 390,000 tested, 4.4% active; also: nearly all actives have a fitted effect of over 50% in size
BAZ2B inh: inhibitors of human BAZ2B bromodomain | Q9UIF8 | AlphaScreen BAZ2B-H3K14Ac peptide displacement | Potency, µM (titrated, usually from 114 µM), usual class: inhibitors | 360,000 tested, 4.4% active; also: nearly all actives have a fitted effect of over 60% in size
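Compounds, titrated to a top concentration of 110 uM, were incubated 30 min at room temperature with preformed BAZ2B/acetyl-K14 H3 peptide complex (50 nM each). Proximity signal was measured by AlphaScreen after 20 min with beads.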
G9a inh: G9a (human) methyltransferase inhibition. G9a H3K9 monomethylation, AlphaScreen, 2 h. Potency, µM (top dose mostly 102 µM), most hits filed as inhibitors. 350,000 tested, 8.8% active. AID 504332; also: nearly all actives have a fitted effect of over 75% in size
Target sequence (Q96KQ7 913-1193 limits assumed): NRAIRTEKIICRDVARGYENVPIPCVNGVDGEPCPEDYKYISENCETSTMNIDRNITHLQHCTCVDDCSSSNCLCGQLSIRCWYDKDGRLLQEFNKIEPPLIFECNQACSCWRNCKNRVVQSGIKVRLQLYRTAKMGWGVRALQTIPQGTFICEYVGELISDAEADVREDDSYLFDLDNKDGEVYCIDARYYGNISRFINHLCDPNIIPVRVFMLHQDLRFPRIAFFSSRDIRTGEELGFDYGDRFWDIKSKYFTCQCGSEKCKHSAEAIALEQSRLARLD
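Methyltransferase reactions run at room temperature for 2 h (20 nM enzyme, 500 nM biotin-H3K9 peptide, 20 uM SAM) after a 15 min compound preincubation; product detected by AlphaScreen beads and anti-H3K9me1 antibody.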
HP1b binding inh: HP1-beta chromodomain-methylated histone interaction inhibition. AlphaScreen HP1-beta / biotin-H3K9me3 peptide binding. 390,000 tested, 0.56% active. Potency, µM (top dose mostly 114 µM), actives largely listed as inhibitors. P83916; also: nearly all actives have a fitted effect of over 70% in size
Target sequence (P83916 whole entry, looked up): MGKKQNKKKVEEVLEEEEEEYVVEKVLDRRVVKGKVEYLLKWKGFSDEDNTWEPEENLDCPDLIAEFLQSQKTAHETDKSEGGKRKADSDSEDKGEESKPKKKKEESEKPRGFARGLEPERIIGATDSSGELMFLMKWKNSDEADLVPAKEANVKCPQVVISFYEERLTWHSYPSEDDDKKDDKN
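HP1-beta protein (50 nM final) preincubated 30 min at room temperature with biotinylated H3(1-18)K9me3 peptide (50 nM) in PBS pH 7.4, 0.01% Tween-20, then compound added for 30 min. AlphaScreen streptavidin donor/nickel chelate acceptor beads (10 ug/mL final), 30 min dark, luminescence read.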
Hits are given with their value; [ ] = dose if it differs, or a comment. Calls follow the shape of the dose curve; as a rule, active = well fitted curve in the direction sought with a large enough effect; inconclusive = small, poorly fitted or top-dose-only effect, or another doubt; inactive = no such curve, though single readings can be large; an effect the other way counts as inactive or inconclusive.

Screening CC(C)(NO)/C(=N/O)c1cccs1 returned Sfp inh inactive, JMJD2A Tudor inh 10µM, BAZ2B inh 45µM, G9a inh 7.1µM and HP1b binding inh inactive.
Screening CCOC(=O)[C@@H]1[C@H]2COc3cc(OC)ccc3[C@@H]2N2C(=O)N(c3ccc(Cl)cc3)C(=O)[C@]12C returned JMJD2A Tudor inh inactive and HP1b binding inh inactive.
Screening O=[N+]([O-])c1ccc(/C([O-])=C(/C(=S)Nc2ccccc2F)[n+]2ccccc2)cc1 returned Sfp inh inactive, JMJD2A Tudor inh inactive, BAZ2B inh inactive, G9a inh 50µM and HP1b binding inh inactive.
`Cc1cccc(OCc2nnc(-c3ccccc3)o2)c1` gave JMJD2A Tudor inh inactive, BAZ2B inh inactive, G9a inh inactive and HP1b binding inh inactive.
Screening O=[N+]([O-])c1nn(-c2ccc(Cl)cc2)n(O)c1=NCc1ccccc1Cl returned Sfp inh inactive, JMJD2A Tudor inh inactive, BAZ2B inh inconclusive, G9a inh inconclusive and HP1b binding inh inactive.
CCCN1C(=O)S/C(=C\c2ccc(N3CCOCC3)cc2C)C1=O was read as Sfp inh inactive, BAZ2B inh inconclusive and G9a inh inactive.
`O=C(Nc1ccccc1Cl)ON=C1c2ccccc2-c2ccccc21` gave Sfp inh inactive, JMJD2A Tudor inh inactive, BAZ2B inh inactive, G9a inh inactive and HP1b binding inh inactive.
`COc1ccc(C(c2c(N)[nH]c(=S)[nH]c2=O)c2c(N)[nH]c(=S)[nH]c2=O)cc1` gave Sfp inh 79µM, JMJD2A Tudor inh inconclusive, BAZ2B inh inactive and HP1b binding inh inactive.
For COC(=O)C1=C(NC(=O)C2CCCCC2)CCS1 the results were Sfp inh inactive, JMJD2A Tudor inh inconclusive, BAZ2B inh inconclusive, G9a inh 1.8µM and HP1b binding inh inactive.
`Cc1ccc(C(=O)N2CC(=O)Nc3ccc(F)cc3C2c2ccccc2)cc1` (stereo unspecified) gave Sfp inh inactive, JMJD2A Tudor inh inactive, BAZ2B inh inactive, G9a inh inconclusive and HP1b binding inh inactive.
CCOc1ccc(NC(=O)C2CCCN(S(=O)(=O)c3c(C)noc3/C=C/N(C)C)C2)cc1 (stereo unspecified) was read as JMJD2A Tudor inh inactive, BAZ2B inh inactive, G9a inh inactive and HP1b binding inh inactive.
CC(=NNC(=S)Nc1cccc(Cl)c1)c1ccccn1 was read as JMJD2A Tudor inh 25µM and HP1b binding inh inconclusive.
Screening COC(=O)c1sc(N2C(=O)c3oc4ccccc4c(=O)c3C2c2cccs2)nc1C (stereo unspecified) returned Sfp inh inactive, JMJD2A Tudor inh inactive, BAZ2B inh inactive, G9a inh 14.1µM and HP1b binding inh inactive.
`COc1ccc(NC(=O)CSc2ccc(-c3ccco3)nn2)cc1` gave Sfp inh 31.6µM, JMJD2A Tudor inh inactive, BAZ2B inh inactive and HP1b binding inh inactive.
`CCCN1CCC(=O)N(CCO)CC1` gave Sfp inh inactive, JMJD2A Tudor inh inactive, BAZ2B inh inactive, G9a inh 44.7µM and HP1b binding inh inactive.
Screening O=C1OCCN1S(=O)(=O)Nc1ccccc1 returned Sfp inh inactive, JMJD2A Tudor inh 79.4µM, BAZ2B inh inactive, G9a inh 44.7µM and HP1b binding inh inactive.
For NC1=NC(=O)/C(=C/c2cccc(-c3ccc(S(N)(=O)=O)cc3)c2)S1 the results were Sfp inh inactive, JMJD2A Tudor inh inactive, BAZ2B inh inconclusive, G9a inh 35µM and HP1b binding inh inactive.
Cc1nc2ccc(S(=O)(=O)NC(CC(C)C)C(=O)NCc3ccc(Cl)cc3)cc2s1 (stereo unspecified) was read as JMJD2A Tudor inh inactive, BAZ2B inh inactive, G9a inh inactive and HP1b binding inh inactive.
For CC(C(=O)NC1C=CS(=O)(=O)C1)N1C(=O)/C(=C\c2ccccc2)SC1=S (stereo unspecified) the results were Sfp inh 12.6µM, JMJD2A Tudor inh inactive, BAZ2B inh inconclusive and HP1b binding inh inactive.
`COc1cccc(Nc2ncc3nc(CCc4ccccc4)c(=O)n(C[C@H]4CCCO4)c3n2)c1` gave Sfp inh inactive and G9a inh inactive[12.7 µM].
For COc1ccc(N2CCN(C(CNC(=O)COc3ccccc3)c3ccco3)CC2)cc1 (stereo unspecified) the results were JMJD2A Tudor inh inconclusive, BAZ2B inh inactive, G9a inh inactive and HP1b binding inh inconclusive.
